Assay results: the supplement of paper PMC10849652
The full data set covers some 8,800 targets. This sample favours those with a hit. About 0.5% of all pairs of compound and target were hits.

Tests used:
Test in all cases: log2 fold change, soluble protein after heating vs DMSO (PISA); higher = thermal stabilisation; K562 lysate, 10 uM; active = over 0.2 and 3.5 SD of the protein, either way, in both replicates (recomputed)
ibrutinib = compound: C=CC(=O)N1CCC[C@@H](n2nc(-c3ccc(Oc4ccccc4)cc3)c3c(N)ncnc32)C1 [ibrutinib]
Procedure, shortened: (§1)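 To prepare the extract, K562 pellets were dounce-homogenised in PBS pH 7.4 with 1 mM MgCl2, giving crude material at 1 mg/mL protein. This was treated with 10 μM compound for 30 min, then heated in aliquots for 3 min over 48°C-58°C before pooling and addition of NP-40 to 0.5% at 4°C. Centrifugation at 21,000xg for 90 min left soluble protein in the supernatant, which TMTpro 16plex LC-MS/MS quantified with equalised channel sums. Results are log-two fold changes in thermal stability compared with solvent controls, from duplicates.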

[1] = compound: CC(=O)c1cnc2ccc(-c3cc(Cl)c(O)c(Cl)c3)nc2c1N[C@H]1CC[C@H](CN(C)C)CC1
Procedure, shortened: as §1

ralimetinib = compound: CC(C)(C)Cn1c(N)nc2ccc(-c3[nH]c(C(C)(C)C)nc3-c3ccc(F)cc3)nc21 [ralimetinib]
Procedure, shortened: as §1

[2] = compound: CC(C)(O)CC(=O)NCCn1ccc2ncnc(Nc3ccc(Oc4cccc(C(F)(F)F)c4)c(Cl)c3)c21
Procedure, shortened: as §1

[3] = compound: CC(C)C1=C2N=C(C=C(N2N=C1)NCC3=CC=CC=C3)NCCCCCCN
Procedure, shortened: as §1

[4] = compound: CC1=C(C(CC(=O)N1)C2=CC=C(C=C2)C(F)(F)F)C(=O)NC3=C(C=C4C(=C3)C=NN4)F
Procedure, shortened: as §1

[5] = compound: CC1=C(C2=C(C=C1)C(=O)C3=CC=CC=C3N2CCCN)C
Procedure, shortened: as §1

[6] = compound: CC1=C(C=C(C=C1)NC(=O)C2=CC(=CC=C2)C(C)(C)C#N)NC3=CC4=C(C=C3)N=CN(C4=O)C
Procedure, shortened: as §1

[7] = compound: CC1=C(C=C(C=C1)NC(=O)C2=CC(=CC=C2)N(C)C)NC(=O)C3=CC=C(C=C3)O
Procedure, shortened: as §1

[8] = compound: CC1=CC=C(C=C1)SC2=C3C=C(SC3=CN=C2)C(=O)N
Procedure, shortened: as §1

Measured: log2 fold change

ATXN2 (UniProt Q99700)
inactive: ibrutinib -0.007 | [1] -0.011 | ralimetinib -0.002 | [2] 0 | [3] 0.016 | [4] 0.013 | [5] -0.022 | [6] -0.02 | [7] 0.041 | [8] -0.021

CDK13 (UniProt Q14004)
UniProt Q14004, sequence (Q14004 whole entry, looked up): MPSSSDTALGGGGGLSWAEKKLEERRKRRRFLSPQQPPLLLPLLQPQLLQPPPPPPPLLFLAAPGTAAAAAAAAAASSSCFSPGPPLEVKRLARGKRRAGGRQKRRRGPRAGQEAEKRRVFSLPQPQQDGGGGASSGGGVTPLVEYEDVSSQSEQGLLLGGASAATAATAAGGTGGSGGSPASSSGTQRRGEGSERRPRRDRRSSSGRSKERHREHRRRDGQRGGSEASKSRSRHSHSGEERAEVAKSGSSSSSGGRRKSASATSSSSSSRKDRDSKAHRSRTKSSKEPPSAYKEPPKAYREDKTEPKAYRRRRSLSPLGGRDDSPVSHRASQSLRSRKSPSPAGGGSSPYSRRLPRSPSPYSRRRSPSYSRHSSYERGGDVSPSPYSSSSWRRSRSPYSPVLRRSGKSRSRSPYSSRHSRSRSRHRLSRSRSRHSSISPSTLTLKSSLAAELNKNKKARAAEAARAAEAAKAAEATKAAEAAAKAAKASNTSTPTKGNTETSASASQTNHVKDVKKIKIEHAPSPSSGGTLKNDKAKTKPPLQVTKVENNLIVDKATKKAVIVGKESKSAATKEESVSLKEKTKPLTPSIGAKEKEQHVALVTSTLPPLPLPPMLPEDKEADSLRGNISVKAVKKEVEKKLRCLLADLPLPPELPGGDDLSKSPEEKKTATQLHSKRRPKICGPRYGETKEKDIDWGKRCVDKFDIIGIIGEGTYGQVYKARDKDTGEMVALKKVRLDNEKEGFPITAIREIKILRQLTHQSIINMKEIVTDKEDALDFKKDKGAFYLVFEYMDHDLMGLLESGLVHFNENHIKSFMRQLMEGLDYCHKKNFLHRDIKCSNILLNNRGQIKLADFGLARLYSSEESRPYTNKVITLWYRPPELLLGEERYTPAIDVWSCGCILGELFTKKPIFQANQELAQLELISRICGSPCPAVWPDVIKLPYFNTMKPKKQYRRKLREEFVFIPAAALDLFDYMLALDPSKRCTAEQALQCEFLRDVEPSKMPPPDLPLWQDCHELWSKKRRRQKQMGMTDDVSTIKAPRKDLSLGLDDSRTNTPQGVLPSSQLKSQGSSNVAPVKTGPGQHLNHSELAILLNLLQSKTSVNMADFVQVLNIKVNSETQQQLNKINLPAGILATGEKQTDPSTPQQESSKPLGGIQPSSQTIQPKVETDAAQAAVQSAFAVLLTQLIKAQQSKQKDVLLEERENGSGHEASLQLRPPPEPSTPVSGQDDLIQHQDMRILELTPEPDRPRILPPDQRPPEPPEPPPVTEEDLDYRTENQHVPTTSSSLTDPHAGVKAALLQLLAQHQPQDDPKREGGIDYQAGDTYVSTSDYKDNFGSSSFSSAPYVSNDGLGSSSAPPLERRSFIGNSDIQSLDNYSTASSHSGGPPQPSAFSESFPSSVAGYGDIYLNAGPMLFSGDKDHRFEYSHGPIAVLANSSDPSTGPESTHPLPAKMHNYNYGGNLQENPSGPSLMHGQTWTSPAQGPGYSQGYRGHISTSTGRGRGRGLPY
inactive: ibrutinib -0.038 | ralimetinib 0.031 | [2] 0.141 | [3] -0.056 | [4] -0.039 | [5] 0.041 | [6] -0.104 | [7] -0.028 | [8] -0.022
active: [1] 0.271

CANX isoform 2 (UniProt P27824)
UniProt P27824, sequence (P27824 whole entry, looked up): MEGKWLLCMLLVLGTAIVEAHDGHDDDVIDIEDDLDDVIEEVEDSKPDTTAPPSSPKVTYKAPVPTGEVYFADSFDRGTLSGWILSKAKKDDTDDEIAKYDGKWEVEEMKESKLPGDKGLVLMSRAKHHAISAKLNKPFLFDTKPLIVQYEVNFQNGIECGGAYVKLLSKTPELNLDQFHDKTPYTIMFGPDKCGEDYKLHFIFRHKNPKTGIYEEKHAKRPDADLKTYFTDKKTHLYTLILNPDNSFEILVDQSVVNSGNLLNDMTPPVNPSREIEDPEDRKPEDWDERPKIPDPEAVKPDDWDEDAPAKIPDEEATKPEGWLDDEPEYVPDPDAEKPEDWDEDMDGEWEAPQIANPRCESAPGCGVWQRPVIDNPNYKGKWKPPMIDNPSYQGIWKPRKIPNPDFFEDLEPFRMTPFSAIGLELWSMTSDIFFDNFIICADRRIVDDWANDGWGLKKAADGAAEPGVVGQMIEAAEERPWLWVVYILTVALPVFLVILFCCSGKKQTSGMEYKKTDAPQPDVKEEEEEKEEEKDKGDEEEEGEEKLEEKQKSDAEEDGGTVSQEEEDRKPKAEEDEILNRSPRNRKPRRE
inactive: ibrutinib -0.046 | [1] -0.009 | ralimetinib -0.029 | [2] 0.003 | [3] 0.007 | [4] 0.001 | [5] -0.004 | [6] 0.011 | [7] 0.029 | [8] -0.025

CHCHD7 isoform 4 (UniProt Q9BUK0)
UniProt Q9BUK0, sequence (Q9BUK0 whole entry, looked up): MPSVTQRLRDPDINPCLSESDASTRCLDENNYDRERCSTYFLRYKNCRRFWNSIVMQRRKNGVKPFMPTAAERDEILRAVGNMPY
inactive: ibrutinib -0.109 | [1] 0.008 | ralimetinib -0.038 | [2] -0.014 | [4] 0.116 | [5] 0.002 | [6] -0.025 | [7] 0.024 | [8] -0.061

CEP128 (UniProt Q6ZU80)
inactive: ibrutinib 0.166 | ralimetinib -0.06 | [2] -0.001 | [5] 0.078 | [7] -0.03

CAPNS1 (UniProt K7ES78)
inactive: [1] 0.028 | ralimetinib 0.061 | [2] -0.196 | [3] -0.101 | [5] 0.025 | [6] 0.148 | [7] -0.105 | [8] -0.075

CDAN1 (UniProt H3BPZ6)
inactive: [6] -0.172

CCDC130 (UniProt P13994)
inactive: ibrutinib -0.232 | ralimetinib 0.181 | [2] 0.077 | [3] -0.112 | [6] 0.252 | [7] 0.072

ATXN2 (UniProt F8WB06)
inactive: [5] 0.187

CDC25A (UniProt P30304)
inactive: [1] -0.009 | ralimetinib 0.014 | [2] -0.044 | [3] 0.019 | [4] -0.017 | [5] 0.012 | [6] 0.087 | [7] 0.015 | [8] 0.002

CDK5RAP1 (UniProt Q96SZ6)
UniProt Q96SZ6, sequence (Q96SZ6 whole entry, looked up): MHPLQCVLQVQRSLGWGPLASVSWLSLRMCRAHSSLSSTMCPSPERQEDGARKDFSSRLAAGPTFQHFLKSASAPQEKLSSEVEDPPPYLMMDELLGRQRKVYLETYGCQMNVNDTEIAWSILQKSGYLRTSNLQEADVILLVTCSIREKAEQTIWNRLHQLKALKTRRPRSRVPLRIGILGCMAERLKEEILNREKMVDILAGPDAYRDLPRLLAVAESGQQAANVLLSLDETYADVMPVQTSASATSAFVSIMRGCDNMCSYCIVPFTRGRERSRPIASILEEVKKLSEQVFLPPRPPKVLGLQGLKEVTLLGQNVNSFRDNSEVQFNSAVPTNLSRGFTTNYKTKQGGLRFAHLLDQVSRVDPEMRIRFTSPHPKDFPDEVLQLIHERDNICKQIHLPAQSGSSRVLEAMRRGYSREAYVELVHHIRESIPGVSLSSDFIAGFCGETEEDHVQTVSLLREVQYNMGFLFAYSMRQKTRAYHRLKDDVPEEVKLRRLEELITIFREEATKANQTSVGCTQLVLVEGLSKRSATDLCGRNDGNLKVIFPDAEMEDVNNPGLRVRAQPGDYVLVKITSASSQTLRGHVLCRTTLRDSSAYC
inactive: ibrutinib -0.369 | ralimetinib -0.018 | [2] -0.062 | [3] 0.122 | [4] -0.002 | [5] -0.027 | [6] -0.001 | [7] 0.045

CCAR2 (UniProt G3V119)
inactive: [1] 0.017 | [8] -0.047

CAD (UniProt H7BZB3)
inactive: [3] -0.073

CHD4, A0A2R8Y521
inactive: [1] -0.049 | ralimetinib -0.175 | [2] -0.011 | [4] -0.19 | [5] 0.191 | [7] 0.228 | [8] 0.314

CD80 (UniProt P33681)
UniProt P33681, sequence (P33681 whole entry, looked up): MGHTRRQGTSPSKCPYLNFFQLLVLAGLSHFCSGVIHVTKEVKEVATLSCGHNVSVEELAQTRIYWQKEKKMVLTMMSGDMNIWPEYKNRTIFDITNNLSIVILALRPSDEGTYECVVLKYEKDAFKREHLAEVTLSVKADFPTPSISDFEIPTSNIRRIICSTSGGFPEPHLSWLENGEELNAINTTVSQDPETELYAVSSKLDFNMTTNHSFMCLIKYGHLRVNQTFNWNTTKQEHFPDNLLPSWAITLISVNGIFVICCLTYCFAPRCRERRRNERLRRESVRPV
inactive: [1] 0.034 | ralimetinib 0.207 | [2] -0.051 | [3] -0.136 | [4] 0.106 | [5] -0.084 | [6] 0.043 | [7] -0.119 | [8] 0.014

BRAF (UniProt P15056)
UniProt P15056, sequence (P15056 whole entry, looked up): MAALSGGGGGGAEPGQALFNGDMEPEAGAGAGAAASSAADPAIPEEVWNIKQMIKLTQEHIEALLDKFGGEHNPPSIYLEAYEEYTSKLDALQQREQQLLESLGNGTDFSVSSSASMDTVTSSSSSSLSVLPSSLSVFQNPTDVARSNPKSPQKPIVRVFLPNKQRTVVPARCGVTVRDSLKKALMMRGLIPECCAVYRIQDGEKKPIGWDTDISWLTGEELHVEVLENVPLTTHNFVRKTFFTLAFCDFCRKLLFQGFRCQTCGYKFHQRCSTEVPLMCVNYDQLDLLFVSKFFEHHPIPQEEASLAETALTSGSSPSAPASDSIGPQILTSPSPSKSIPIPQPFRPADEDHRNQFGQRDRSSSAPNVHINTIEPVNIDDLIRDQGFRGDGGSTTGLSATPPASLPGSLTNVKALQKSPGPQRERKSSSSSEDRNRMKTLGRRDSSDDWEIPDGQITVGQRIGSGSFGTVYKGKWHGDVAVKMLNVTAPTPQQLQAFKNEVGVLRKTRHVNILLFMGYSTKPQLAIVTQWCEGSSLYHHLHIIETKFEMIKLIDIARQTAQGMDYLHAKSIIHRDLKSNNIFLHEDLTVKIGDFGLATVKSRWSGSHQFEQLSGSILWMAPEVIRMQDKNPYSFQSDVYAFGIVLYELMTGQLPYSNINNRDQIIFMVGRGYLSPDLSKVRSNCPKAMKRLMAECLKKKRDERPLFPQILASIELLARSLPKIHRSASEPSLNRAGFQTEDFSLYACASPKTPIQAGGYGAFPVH
active: [6] 0.65
inactive: ibrutinib 0.29 | ralimetinib 0.008 | [3] 0.032 | [4] 0.004 | [5] -0.111 | [8] -0.021

BBS7 (UniProt Q8IWZ6)
UniProt Q8IWZ6, sequence (Q8IWZ6 whole entry, looked up): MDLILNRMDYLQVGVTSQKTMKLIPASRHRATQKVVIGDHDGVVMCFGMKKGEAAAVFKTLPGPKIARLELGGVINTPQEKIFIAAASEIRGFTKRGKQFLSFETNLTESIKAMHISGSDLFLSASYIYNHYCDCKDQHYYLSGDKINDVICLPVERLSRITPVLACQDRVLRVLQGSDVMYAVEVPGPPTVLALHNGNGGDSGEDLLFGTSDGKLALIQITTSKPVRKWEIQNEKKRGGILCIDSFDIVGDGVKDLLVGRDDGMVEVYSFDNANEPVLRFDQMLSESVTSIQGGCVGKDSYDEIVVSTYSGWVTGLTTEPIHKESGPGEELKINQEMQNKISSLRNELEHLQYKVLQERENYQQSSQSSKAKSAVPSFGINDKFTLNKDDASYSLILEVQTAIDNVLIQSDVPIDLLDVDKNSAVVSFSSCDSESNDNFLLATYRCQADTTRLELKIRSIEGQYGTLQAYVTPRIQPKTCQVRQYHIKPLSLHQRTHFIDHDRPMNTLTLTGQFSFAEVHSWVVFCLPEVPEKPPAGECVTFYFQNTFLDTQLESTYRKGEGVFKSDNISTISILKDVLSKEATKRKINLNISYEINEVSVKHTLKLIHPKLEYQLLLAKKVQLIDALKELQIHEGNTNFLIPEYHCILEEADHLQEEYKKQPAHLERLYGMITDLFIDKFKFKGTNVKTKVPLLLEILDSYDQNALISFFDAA
inactive: ralimetinib 0.047 | [2] 0.015 | [3] -0.021 | [4] 0.077 | [5] 0.182 | [6] 0.181 | [7] -0.013

BUD13 (UniProt Q9BRD0)
inactive: ibrutinib 0.07 | ralimetinib 0.033 | [2] 0.034 | [3] -0.051 | [4] -0.051 | [5] -0.219 | [6] 0.013 | [7] -0.013

BTK isoform 2 (UniProt Q06187)
inactive: [1] 0.012 | ralimetinib 0.014 | [2] 0.02 | [3] -0.01 | [4] 0.005 | [5] -0.032 | [6] 0.055 | [7] 0.042 | [8] -0.011

CENPV (UniProt Q7Z7K6)
UniProt Q7Z7K6, sequence (Q7Z7K6 whole entry, looked up): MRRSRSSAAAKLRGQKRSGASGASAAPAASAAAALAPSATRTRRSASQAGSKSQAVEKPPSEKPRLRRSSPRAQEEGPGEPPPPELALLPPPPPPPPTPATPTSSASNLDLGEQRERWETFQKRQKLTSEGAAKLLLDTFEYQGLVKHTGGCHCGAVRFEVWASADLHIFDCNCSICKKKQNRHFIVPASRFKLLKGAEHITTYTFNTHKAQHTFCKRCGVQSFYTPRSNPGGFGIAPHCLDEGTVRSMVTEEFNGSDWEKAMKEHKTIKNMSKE
inactive: ibrutinib 0.036 | ralimetinib 0.352 | [2] -0.235 | [4] 0.182 | [6] 0.121 | [7] -0.13

C15orf39 (UniProt Q6ZRI6)
inactive: ibrutinib -0.141 | ralimetinib -0.005 | [2] -0.029 | [3] -0.06 | [4] 0.104 | [5] 0.039 | [6] -0.03 | [7] 0.019
